# Assay results: the supplement of paper PMC8728848
# Many of the other results were omitted from the sample, so the strongest signals are more common in it than they were.
# Legend:
# Test in all cases: glycan array binding signal (z-score within array); higher = stronger binding
# Conditions in all cases: glycan notation: IUPAC condensed, linker removed
# [1] = molecular target: Fuc(a1-2)Gal(b1-3)GalNAc(a1-3)[Fuc(a1-2)]Gal(b1-4)GlcNAc
# In short: (§1)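 The binding signal is a Z-score computed within each array. Data were drawn from 3228 arrays in the Consortium for Functional Glycomics database, restricted to those with a known protein sequence. Scores were averaged over arrays of the same protein sequence at different concentrations or buffers, and over linkers, and negative values can be taken as non-binding.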
# [2] = molecular target: Fuc(a1-2)Gal(b1-3)GlcNAc(b1-2)Man(a1-3)[Fuc(a1-2)Gal(b1-3)GlcNAc(b1-2)Man(a1-6)]Man(b1-4)GlcNAc(b1-4)GlcNAc
# In short: as §1
# [3] = molecular target: Fuc(a1-2)Gal(b1-3)GlcNAc6S
# In short: as §1
# [4] = molecular target: Fuc(a1-2)Gal(b1-3)[Fuc(a1-4)]GlcNAc
# In short: as §1
# [5] = molecular target: Fuc(a1-2)Gal(b1-3)[Fuc(a1-4)]GlcNAc(b1-3)[Gal(b1-4)GlcNAc(b1-6)]Gal(b1-4)Glc
# In short: as §1
# [6] = molecular target: Fuc(a1-2)[Gal(a1-4)]Gal(b1-4)GlcNAc
# In short: as §1
# [7] = molecular target: Fuc(a1-2)[GalNAc(a1-3)]Gal(b1-3)GalNAc(a1-3)[Fuc(a1-2)]Gal(b1-4)GlcNAc
# In short: as §1
# [8] = molecular target: Fuc(a1-3)[Gal(b1-4)]GlcNAc(b1-2)Man
# In short: as §1
# [9] = molecular target: Fuc(a1-3)[Gal(b1-4)]GlcNAc(b1-6)GalNAc
# In short: as §1
# [10] = molecular target: Gal(a1-4)Gal(b1-4)GlcNAc(b1-2)Man(a1-3)[Gal(a1-4)Gal(b1-4)GlcNAc(b1-2)Man(a1-6)]Man(b1-4)GlcNAc(b1-4)GlcNAc
# In short: as §1
# [11] = molecular target: Gal(a1-4)Gal(b1-4)GlcNAc(b1-3)Gal(b1-4)Glc
# In short: as §1
# Gal(b1-3)Gal = molecular target: Gal(b1-3)Gal
# In short: as §1
# Gal(b1-3)Gal(b1-4)GlcNAc = molecular target: Gal(b1-3)Gal(b1-4)GlcNAc
# In short: as §1
# Gal(b1-3)GalNAc(b1-3)Gal = molecular target: Gal(b1-3)GalNAc(b1-3)Gal
# In short: as §1
# Gal(b1-3)GlcNAc = molecular target: Gal(b1-3)GlcNAc
# In short: as §1
# [12] = molecular target: Gal(b1-3)[Neu5Ac(a2-6)]GlcNAc(b1-4)Gal(b1-4)Glc
# In short: as §1
# [13] = molecular target: Gal(b1-4)GlcNAc(b1-2)[Gal(b1-4)GlcNAc(b1-4)]Man(a1-3)[Gal(b1-4)GlcNAc(b1-2)Man(a1-6)]Man(b1-4)GlcNAc(b1-4)GlcNAc
# In short: as §1
# [14] = molecular target: Gal(b1-4)GlcNAc(b1-3)Gal(b1-4)GlcNAc(b1-2)Man(a1-3)[Gal(b1-4)GlcNAc(b1-3)Gal(b1-4)GlcNAc(b1-2)Man(a1-6)]Man(b1-4)GlcNAc(b1-4)[Fuc(a1-6)]GlcNAc
# In short: as §1
# [15] = molecular target: Gal(b1-4)GlcNAc(b1-3)Gal(b1-4)GlcNAc(b1-3)Gal(b1-4)GlcNAc(b1-2)[Gal(b1-4)GlcNAc(b1-3)Gal(b1-4)GlcNAc(b1-3)Gal(b1-4)GlcNAc(b1-6)]Man(a1-6)[Gal(b1-4)GlcNAc(b1-3)Gal(b1-4)GlcNAc(b1-3)Gal(b1-4)GlcNAc(b1-2)Man(a1-3)]Man(b1-4)GlcNAc(b1-4)[Fuc(a1-6)]GlcNAc
# In short: as §1
# [16] = molecular target: Gal(b1-4)GlcNAc(b1-3)Gal(b1-4)GlcNAc(b1-3)Gal(b1-4)GlcNAc(b1-3)Gal(b1-4)GlcNAc(b1-3)Gal(b1-4)GlcNAc(b1-2)[Gal(b1-4)GlcNAc(b1-3)Gal(b1-4)GlcNAc(b1-3)Gal(b1-4)GlcNAc(b1-3)Gal(b1-4)GlcNAc(b1-3)Gal(b1-4)GlcNAc(b1-6)]Man(a1-6)[Gal(b1-4)GlcNAc(b1-3)Gal(b1-4)GlcNAc(b1-3)Gal(b1-4)GlcNAc(b1-3)Gal(b1-4)GlcNAc(b1-3)Gal(b1-4)GlcNAc(b1-2)Man(a1-3)]Man(b1-4)GlcNAc(b1-4)[Fuc(a1-6)]GlcNAc
# In short: as §1
# [17] = molecular target: Gal(b1-4)GlcNAc(b1-3)Gal(b1-4)GlcNAc(b1-3)[Gal(b1-4)GlcNAc(b1-3)Gal(b1-4)GlcNAc(b1-6)]GalNAc
# In short: as §1
# Gal3S(b1-3)GlcNAc = molecular target: Gal3S(b1-3)GlcNAc
# In short: as §1
# [18] = molecular target: Gal3S(b1-4)[Fuc(a1-3)]GlcNAc6S
# In short: as §1
# Gal3S6S(b1-4)GlcNAc6S = molecular target: Gal3S6S(b1-4)GlcNAc6S
# In short: as §1
# Gal4S6S(b1-4)GlcNAc = molecular target: Gal4S6S(b1-4)GlcNAc
# In short: as §1
# GalNAc(b1-3)GalNAc = molecular target: GalNAc(b1-3)GalNAc
# In short: as §1
# GalNAc(b1-6)GalNAc = molecular target: GalNAc(b1-6)GalNAc
# In short: as §1
# [19] = molecular target: GalNAc3S(b1-4)[Fuc(a1-3)]GlcNAc
# In short: as §1
# Glc(b1-6)Glc = molecular target: Glc(b1-6)Glc
# In short: as §1
# [20] = molecular target: GlcNAc(a1-4)Gal(b1-4)GlcNAc(b1-3)Gal(b1-4)[Fuc(a1-3)]GlcNAc(b1-3)Gal(b1-4)[Fuc(a1-3)]GlcNAc
# In short: as §1
# [21] = molecular target: GlcNAc(b1-2)Gal(b1-3)GalNAc
# In short: as §1
# GlcNAc(b1-3)Fuc = molecular target: GlcNAc(b1-3)Fuc
# In short: as §1
# [22] = molecular target: GlcNAc(b1-3)Gal(b1-4)GlcNAc(b1-2)Man(a1-3)[GlcNAc(b1-3)Gal(b1-4)GlcNAc(b1-2)Man(a1-6)]Man(b1-4)GlcNAc(b1-4)[Fuc(a1-6)]GlcNAc
# In short: as §1
# [23] = molecular target: GlcNAc(b1-3)[GlcNAc(b1-6)]Gal(b1-4)GlcNAc
# In short: as §1
# [24] = molecular target: GlcNAc(b1-4)GlcNAc(b1-4)GlcNAc(b1-4)GlcNAc(b1-4)GlcNAc
# In short: as §1
# [25] = molecular target: Man(a1-2)Man(a1-3)[Man(a1-6)]Man(a1-6)[Man(a1-2)Man(a1-3)]Man(b1-4)GlcNAc(b1-4)GlcNAc
# In short: as §1
# [26] = molecular target: Man(a1-3)[Man(a1-6)]Man(a1-6)[Man(a1-3)]Man(b1-4)GlcNAc(b1-4)GlcNAc
# In short: as §1
# [27] = molecular target: Neu5Ac(a2-3)Gal(b1-3)GalNAc(b1-4)[Neu5Ac(a2-3)]Gal(b1-4)Glc
# In short: as §1
# [28] = molecular target: Neu5Ac(a2-3)Gal(b1-3)GlcNAc(b1-2)Man
# In short: as §1
# [29] = molecular target: Neu5Ac(a2-3)Gal(b1-3)GlcNAc(b1-3)Gal(b1-4)GlcNAc
# In short: as §1
# [30] = molecular target: Neu5Ac(a2-3)Gal(b1-3)[GlcNAc(b1-6)]GalNAc
# In short: as §1
# [31] = molecular target: Neu5Ac(a2-3)Gal(b1-3)]Neu5Ac(a2-3)Gal(b1-4)]GlcNAc
# In short: as §1
# [32] = molecular target: Neu5Ac(a2-3)Gal(b1-4)GlcNAc(b1-2)Man(a1-3)[Neu5Ac(a2-3)Gal(b1-4)GlcNAc(b1-2)Man(a1-6)]Man(b1-4)GlcNAc(b1-4)[Fuc(a1-6)]GlcNAc
# In short: as §1
# [33] = molecular target: Neu5Ac(a2-3)Gal(b1-4)GlcNAc(b1-3)Gal(b1-4)GlcNAc
# In short: as §1
# [34] = molecular target: Neu5Ac(a2-3)Gal(b1-4)GlcNAc6S
# In short: as §1
# [35] = molecular target: Neu5Ac(a2-3)Gal(b1-4)[Fuc(a1-3)]GlcNAc(b1-2)Man
# In short: as §1
# [36] = molecular target: Neu5Ac(a2-6)Gal(b1-4)GlcNAc(b1-2)Man(a1-6)[Man(a1-3)]Man(b1-4)GlcNAc(b1-4)GlcNAc
# In short: as §1
# [37] = molecular target: Neu5Ac(a2-6)Gal(b1-4)GlcNAc(b1-3)Gal(b1-4)GlcNAc(b1-3)Gal(b1-4)GlcNAc(b1-2)Man(a1-3)[Neu5Ac(a2-6)Gal(b1-4)GlcNAc(b1-3)Gal(b1-4)GlcNAc(b1-3)Gal(b1-4)GlcNAc(b1-2)Man(a1-6)]GalNAc
# In short: as §1
# [38] = molecular target: Neu5Ac(a2-6)Gal(b1-4)GlcNAc(b1-3)Gal(b1-4)GlcNAc(b1-3)GalNAc
# In short: as §1
# [39] = molecular target: Neu5Ac(a2-6)Gal(b1-4)GlcNAc(b1-3)Gal(b1-4)GlcNAc(b1-3)[Neu5Ac(a2-6)Gal(b1-4)GlcNAc(b1-3)Gal(b1-4)GlcNAc(b1-6)]GalNAc
# In short: as §1
# [40] = molecular target: Neu5Ac(a2-6)Gal(b1-4)GlcNAc(b1-6)[Gal(b1-3)GlcNAc(b1-3)]Gal(b1-4)Glc
# In short: as §1
# [41] = molecular target: Neu5Ac(a2-6)GalNAc(b1-4)GlcNAc6S
# In short: as §1
# [42] = molecular target: Neu5Ac(a2-8)Neu5Gc(a2-3)Gal(b1-4)GlcNAc
# In short: as §1
# [43] = molecular target: Neu5Gc(a2-3)Gal(b1-4)GlcNAc(b1-3)Gal(b1-4)GlcNAc(b1-2)Man(a1-3)[Neu5Gc(a2-3)Gal(b1-4)GlcNAc(b1-3)Gal(b1-4)GlcNAc(b1-2)Man(a1-6)]Man(b1-4)GlcNAc(b1-4)GlcNAc
# In short: as §1
binder,measurement,setting,value
SJCP1531 (Schistosoma japonicum) (protein) MFKVRIINLVNISTVLLLINLLQTKSQVNVEQLVTVLEVNIKAQLKNKTTEVLVEWNPLYQDNSMPEYRKLLDETCKLFLPFVNEKVPPSTYGGECTNANFSEAPQDGSYSRVNAELRLIYKYSDNPQIQTDRLQDDLNDREEFITSESSFVAYNPKFTVKIEKLFIPISESQTTPPPTTAKNDASKKDDDDNGGEDSKAPIDTFAMTASGNKGKKDDDDNGGEDSKAPIDTFAMTASGSKDERSTWTIIGIITLVVLIFVVIGGGITVFVKRC,glycan array binding signal (z-score),[1],-0.571
same,glycan array binding signal (z-score),[2],-0.207
same,glycan array binding signal (z-score),[3],-0.955
same,glycan array binding signal (z-score),[4],0.144
same,glycan array binding signal (z-score),[5],0.498
same,glycan array binding signal (z-score),[6],0.12
same,glycan array binding signal (z-score),[7],-0.433
same,glycan array binding signal (z-score),[8],0.026
same,glycan array binding signal (z-score),[9],1.34
same,glycan array binding signal (z-score),[10],2.24
same,glycan array binding signal (z-score),[11],1.03
same,glycan array binding signal (z-score),Gal(b1-3)Gal,3.29
same,glycan array binding signal (z-score),Gal(b1-3)Gal(b1-4)GlcNAc,0.064
same,glycan array binding signal (z-score),Gal(b1-3)GalNAc(b1-3)Gal,-0.062
same,glycan array binding signal (z-score),Gal(b1-3)GlcNAc,0.101
same,glycan array binding signal (z-score),[12],-1.38
same,glycan array binding signal (z-score),[13],0.725
same,glycan array binding signal (z-score),[14],2.21
same,glycan array binding signal (z-score),[15],2.79
same,glycan array binding signal (z-score),[16],2.63
same,glycan array binding signal (z-score),[17],2.8
same,glycan array binding signal (z-score),Gal3S(b1-3)GlcNAc,0.215
same,glycan array binding signal (z-score),[18],1.28
same,glycan array binding signal (z-score),Gal3S6S(b1-4)GlcNAc6S,3.17
same,glycan array binding signal (z-score),Gal4S6S(b1-4)GlcNAc,-0.722
same,glycan array binding signal (z-score),GalNAc(b1-3)GalNAc,0.218
same,glycan array binding signal (z-score),GalNAc(b1-6)GalNAc,2.81
same,glycan array binding signal (z-score),[19],-1.15
same,glycan array binding signal (z-score),Glc(b1-6)Glc,-0.797
same,glycan array binding signal (z-score),[20],2.8
same,glycan array binding signal (z-score),[21],-1.08
same,glycan array binding signal (z-score),GlcNAc(b1-3)Fuc,-0.112
same,glycan array binding signal (z-score),[22],-0.143
same,glycan array binding signal (z-score),[23],0.523
same,glycan array binding signal (z-score),[24],-0.099
same,glycan array binding signal (z-score),[25],-1.4
same,glycan array binding signal (z-score),[26],-0.243
same,glycan array binding signal (z-score),[27],-1.32
same,glycan array binding signal (z-score),[28],-0.604
same,glycan array binding signal (z-score),[29],-0.438
same,glycan array binding signal (z-score),[30],0.205
same,glycan array binding signal (z-score),[31],-0.188
same,glycan array binding signal (z-score),[32],-1.15
same,glycan array binding signal (z-score),[33],2.53
same,glycan array binding signal (z-score),[34],0.004
same,glycan array binding signal (z-score),[35],-0.84
same,glycan array binding signal (z-score),[36],-1.2
same,glycan array binding signal (z-score),[37],3.3
same,glycan array binding signal (z-score),[38],2.87
same,glycan array binding signal (z-score),[39],3
same,glycan array binding signal (z-score),[40],0.485
same,glycan array binding signal (z-score),[41],0.413
same,glycan array binding signal (z-score),[42],-1.65
same,glycan array binding signal (z-score),[43],0.86
